Inconclusive results are not listed. Active and inactive are the calls of the source. Unless noted, the call rests on the fitted dose curve; in most records, active means well fitted curve in the direction sought with a large enough effect; inconclusive means small, poorly fitted or top-dose-only effect, or another doubt; inactive means no such curve, though single readings can be large; an effect the other way counts as inactive or inconclusive.

The nature of test [1]: Cytometric Cell-Based qHTS for Inhibitors of the mTORC1 Signaling Pathway in MEF (Tsc2-/-, p53-/-) Cells (AID 2660).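 Further: Tsc2 and p53 null MEFs carrying empty vector with compound for 24 h; percent of cells above a phospho-rpS6 to PI ratio cutoff in each well; series mostly up to about 38 µM.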 The procedure, abridged: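 Cells are plated, treated with compound for 24 hrs at 37 degree Celsius, then fixed, blocked and immunostained for phospho-rpS6 Ser235/236. Propidium iodide counterstain follows. Per-well % positive cells is derived from the PI-normalized phospho-S6 signal.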
For orientation: Quantitative high-throughput screening tests each substance at several concentrations.

Test [2] is described as follows: High Content Imaging Cell-Based qHTS for Inhibitors of the mTORC1 Signaling Pathway in MEF (Tsc2-/-, p53-/-) Cells (AID 2666).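 Further: percent of cells scored positive for phospho-rpS6 Ser235/236 immunostaining by imaging.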 The essentials: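 Cells were plated, dosed with compound after 24 hrs, and incubated another 24 hrs at 37 degree Celsius. Fixed cells were immunostained for phospho-rpS6 Ser235/236 and counterstained, and the normalized signal was scored as % active cells against rapamycin and DMSO controls.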

Test [3] is described as follows: High Content Imaging Cell-Based qHTS for Inhibitors of the mTORC1 Signaling Pathway in MEF Cells (AID 2667).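 Further: Tsc2-/- p53-/- MEFs stably re-expressing wild-type Tsc2 exposed 24 h; series mostly up to about 38 µM.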 The procedure, abridged:
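Immunofluorescence for rpS6 phosphorylation in MEFs of Tsc2-/-, p53-/- background rescued with WT Tsc2. Compound exposure lasted 24 hrs. Inhibition was scored against rapamycin-treated control wells.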

Test [4] in a line: Cytometry Cell-Based qHTS for Inhibitors of the mTORC1 Signaling Pathway in MEF cells (AID 2668).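 Further: Tsc2-/- p53-/- mouse embryonic fibroblasts stably re-expressing wild-type Tsc2; percent cells positive for phospho-rpS6 Ser235/236 relative to propidium iodide stain; series mostly up to about 38 µM.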 The procedure, abridged:
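Tsc2-/-, p53-/- MEFs re-expressing WT Tsc2; cpd 24 hrs, 37 degree Celsius; PFA fix, Alexa-488 p-rpS6 (Ser235/236) Ab 2 hrs RT, PI counterstain; Acumen 488nm scan; p-S6/PI ratio → % positive cells; PI count = viability.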

Test [5] can be described thus: Validation screen for small molecules that induce DNA re-replication in MCF 10A normal breast cells (AID 463097). Further: nearly all actives have a fitted effect of over 60% in size. Further: potency means the concentration at half of the fitted maximal effect. The essentials:
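Image-based qHTS: normal breast cells are incubated with compound for 48 hr, stained with Hoechst, and scanned for total nuclear fluorescence. Compounds raising the fraction of nuclei with elevated DNA content count as re-replication inducers.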

In test [6] the target is Ubiquitin carboxyl-terminal hydrolase 2 (Homo sapiens) (UniProt O75604). Description: qHTS Validation Assay for Inhibitors of Ubiquitin-specific Protease USP2a Using CHOP2 as the Reporter (AID 463106). The procedure, abridged:
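10nM USP2 core + cpd, 30min RT; add 25nM Ub-CHOP2/25nM substrate; 60min RT; FI 485/531nm. Buffer Tris pH 8.0, CaCl2, BME, CHAPS. Norm. to NEM = 100% inhibition; time-zero read flags fluorescent artifacts.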

Test [7] deals with DNA polymerase III PolC-type (Bacillus subtilis (strain 168)) (UniProt P13267). Description: qHTS Validation Assay for the Inhibitors of DNA Replication in Gram-Positive Bacteria (AID 485295).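 Further: reconstituted holoenzyme with PolC plus beta clamp SSB and primase; PicoGreen fluorescence of double-stranded DNA made on primed circular M13 template; series mostly up to about 57 µM.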 The essentials:
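First, compound is mixed with the reconstituted replication complex and held at room temperature. Next, circular single-stranded M13Gori with nucleotides starts synthesis. Finally, PicoGreen in EDTA halts the reaction and stains double-stranded product for fluorescence reading.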

Test [8] has as its target Tumor susceptibility gene 101 protein (Homo sapiens) (UniProt Q99816). Description: qHTS Validation Assay for Iinhibitors of HIV-1 Budding by Blocking the Interaction of PTAP/TSG101 (AID 485342; calls by dose curve). The procedure, abridged: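 Binding of a FITC-tagged PTAP-motif peptide (50 nM) to the Tsg101 binding domain (10 uM) is monitored by fluorescence polarization. Compounds are pin-delivered before peptide addition, and incubation runs 20 min at room temperature.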

A short description of test [9]: qHTS Validation Assay to Find Inhibitors of Chronic Active B-Cell Receptor Signaling (AID 485345; active means well fitted curve in the direction sought with a large enough effect in the main read-out, with a control signal flat, not every such curve was filed as active). The procedure, abridged: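 Read-out: ratio of filter-corrected green (IkappaBalpha fusion) to red (native) luciferase signal in doxycycline-induced TMD8 cells after 4 h at 37C. Titration spanned 46 uM–3 nM; Data were normalised to basal cells and 10 uM MG-132 wells.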

Test [10] concerns the target Beta-2 adrenergic receptor (Homo sapiens) (UniProt P07550). Description: qHTS validation assay of beta-arrestin-biased ligands of beta2-adrenergic receptor (AID 485366). The procedure, abridged:
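Values derive from curve-fitted %Activity of a luminescent beta-arrestin recruitment reporter; compounds tested up to 46 microM on Tango cells for 18 hr at 37 degrees C, 5% CO2.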

The target of test [11] is Thioredoxin reductase 1, cytoplasmic (Rattus norvegicus) (UniProt O89049). Description: qHTS Assay for Substrates of Mammalian Selenoprotein Thioredoxin Reductase 1 (TrxR1) (AID 488772).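 Further: NADPH fluorescence in the first read after selenite addition and not the 8 min delta; series mostly up to about 57 µM; a drop in NADPH fluorescence below the no-compound background marks a TrxR1 substrate.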 The procedure, abridged: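 Quantitative HTS in Tris-HCl buffer at pH 7.5 with EDTA and Tween-20, using rat TrxR1, 400 uM NADPH and 400 uM selenite (final). A fall in initial NADPH fluorescence relative to background marked substrate behaviour.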

The target is the same in test [12]. Description: qHTS Assay for Inhibitors of Mammalian Selenoprotein Thioredoxin Reductase 1 (TrxR1) (AID 488773). Further: nearly all actives have a fitted effect of over 40% in size. Further: potency means the concentration at half of the fitted maximal effect. The following applies: Potency: inhibition. The essentials: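 Steps: enzyme (90 nM) plus NADPH (400 uM final), 5 min at ~22 deg C; compound added, 15 min; selenite (400 uM final) added; fluorescence followed for 8 min. Concentration-response curves derived from the normalized delta values.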

Test [13] addresses Flap endonuclease 1 (Homo sapiens) (UniProt P39748). Nature of the test: qHTS Validation Assay for the Inhibitors of Human Flap endonuclease 1 (FEN1) (AID 488816). The essentials:
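Readings taken at 0 and 15 min after starting the reaction with 50 nM (final) substrate supplied the signal. Compounds had first sat with 10 nM FEN1 reagent for 15 min at room temperature. Values come from Hill-equation concentration-response fits.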

For test [14], the target named is Methanococcus maripaludis chaperonin (MmCpn) (UniProt Q6LX38). Nature of the test: High-Throughput Screening for Modulators of Cytosolic Chaperonin Activity: MmCpn Primary Screen (AID 488978).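 Further: 50 nM MmCpn enzyme hydrolysing 30 µM ATP at 37 °C.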 The essentials:
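Steps: chaperonin 50 nM final; add compound, 5 min RT; start with ATP, 30 uM final; hold 10 min at 37C; add ADP Transcreener HTRF reagent, 5 min; read ex 320, em 590 and 665 nm.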

A short description of test [15]: Quantitative high throughput screen for delayed death inhibitors of the malarial parasite plastid, 96 hour incubation (AID 488745). Further: nearly all actives have a fitted effect of over 70% in size. Further: potency means the concentration at half of the fitted maximal effect. The essentials: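 Growth of reporter-bearing P. falciparum in red cells is measured after 96 h with compound, covering two erythrocytic cycles. Luminescence from the integrated luciferase serves as the growth signal.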
Test [16] deals with M-phase phosphoprotein 8 (Homo sapiens) (UniProt Q99549). Description: qHTS Validation Assay for Inhibitors for MPP8 Chromodomain Interactions with Methylated Histone Tails (AID 488949).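 Further: 50 nM MPP8 with 50 nM peptide preformed then compounds added for 30 min; AlphaScreen signal from MPP8 chromodomain bound to biotinylated H3K9me3 peptide; top concentration of the series differs between compounds; nearly all actives have a fitted effect of over 55% in size.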 The procedure, abridged: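 50 nM MPP8 + 50 nM b-H3K9me3 peptide, PBS pH 7.4/0.01% Tween-20, 30 min RT; + cpd 30 min RT; + AlphaScreen donor/Ni-chelate acceptor beads 10 ug/mL final, 30 min dark; luminescence read.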

The target in test [17] is Chromobox protein homolog 1 (Homo sapiens) (UniProt P83916). Nature of the test: qHTS Validation Assay for Inhibitors of HP1-beta Chromodomain Interactions with Methylated Histone Tails (AID 488953). Further: nearly all actives have a fitted effect of over 50% in size. Further: potency means the concentration at half of the fitted maximal effect. The procedure, abridged:
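Measured as loss of AlphaScreen luminescence from streptavidin donor and nickel acceptor beads (10 ug/mL final) bridging HP1-beta and biotin-H3(1-18)K9me3, each 50 nM. Compounds met the preassembled complex for 30 min at RT.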

Test [18] can be described thus: Quantitative high throughput screen for delayed death inhibitors of the malarial parasite plastid, 48 hour incubation (AID 488752). Further: nearly all actives have a fitted effect of over 65% in size. The essentials: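 One parasite generation (48 h, 37 C, 5% CO2) of luciferase-reporter P. falciparum in erythrocytes is run with test compound; decreased luminescence indicates inhibited growth.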
Test [19] deals with ATP-dependent 6-phosphofructokinase (Trypanosoma brucei brucei) (UniProt O15648). Nature of the test: qHTS Validation Assay to Find Inhibitors of T. brucei phosphofructokinase (AID 485368). The procedure, abridged: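 Enzyme reaction in triethanolamine buffer pH 8.0 with 5 mM MgCl2, 0.01% Tween20 and 0.1% BSA; PFK 1.25 nM, F6P 0.5 mM, ATP 0.1 mM, 45 min RT. ADP quantified by ADP-Glo.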

Chain of Methanococcus maripaludis chaperonin (MmCpn) (Q6LX38 1-543): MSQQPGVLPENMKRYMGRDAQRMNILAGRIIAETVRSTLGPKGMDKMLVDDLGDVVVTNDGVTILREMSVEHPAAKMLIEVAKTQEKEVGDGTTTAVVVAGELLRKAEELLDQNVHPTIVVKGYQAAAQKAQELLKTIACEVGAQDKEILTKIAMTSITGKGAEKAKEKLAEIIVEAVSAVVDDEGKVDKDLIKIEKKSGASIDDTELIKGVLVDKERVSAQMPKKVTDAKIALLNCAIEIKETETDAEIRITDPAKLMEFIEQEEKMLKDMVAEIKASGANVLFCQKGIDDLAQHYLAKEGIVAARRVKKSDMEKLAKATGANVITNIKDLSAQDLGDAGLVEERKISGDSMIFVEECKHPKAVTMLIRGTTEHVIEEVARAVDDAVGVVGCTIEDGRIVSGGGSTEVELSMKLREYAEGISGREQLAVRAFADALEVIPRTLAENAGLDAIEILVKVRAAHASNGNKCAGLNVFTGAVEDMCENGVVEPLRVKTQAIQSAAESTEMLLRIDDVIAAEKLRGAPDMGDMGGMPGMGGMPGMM
Chain of Tumor susceptibility gene 101 protein (Homo sapiens) (Q99816 whole entry, looked up, the tested form may be a part): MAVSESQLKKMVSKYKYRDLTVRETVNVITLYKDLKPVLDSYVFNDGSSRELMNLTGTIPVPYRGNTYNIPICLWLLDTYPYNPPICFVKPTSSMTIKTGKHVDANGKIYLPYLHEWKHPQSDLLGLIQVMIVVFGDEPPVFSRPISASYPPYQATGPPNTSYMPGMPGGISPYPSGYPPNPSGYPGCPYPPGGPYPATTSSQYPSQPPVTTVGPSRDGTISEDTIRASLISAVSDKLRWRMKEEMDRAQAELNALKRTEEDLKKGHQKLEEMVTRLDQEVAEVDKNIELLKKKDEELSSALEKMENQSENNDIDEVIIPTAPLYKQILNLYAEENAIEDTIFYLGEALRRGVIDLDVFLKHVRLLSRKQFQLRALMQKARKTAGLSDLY
Chain of M-phase phosphoprotein 8 (Homo sapiens) (Q99549 whole entry, looked up): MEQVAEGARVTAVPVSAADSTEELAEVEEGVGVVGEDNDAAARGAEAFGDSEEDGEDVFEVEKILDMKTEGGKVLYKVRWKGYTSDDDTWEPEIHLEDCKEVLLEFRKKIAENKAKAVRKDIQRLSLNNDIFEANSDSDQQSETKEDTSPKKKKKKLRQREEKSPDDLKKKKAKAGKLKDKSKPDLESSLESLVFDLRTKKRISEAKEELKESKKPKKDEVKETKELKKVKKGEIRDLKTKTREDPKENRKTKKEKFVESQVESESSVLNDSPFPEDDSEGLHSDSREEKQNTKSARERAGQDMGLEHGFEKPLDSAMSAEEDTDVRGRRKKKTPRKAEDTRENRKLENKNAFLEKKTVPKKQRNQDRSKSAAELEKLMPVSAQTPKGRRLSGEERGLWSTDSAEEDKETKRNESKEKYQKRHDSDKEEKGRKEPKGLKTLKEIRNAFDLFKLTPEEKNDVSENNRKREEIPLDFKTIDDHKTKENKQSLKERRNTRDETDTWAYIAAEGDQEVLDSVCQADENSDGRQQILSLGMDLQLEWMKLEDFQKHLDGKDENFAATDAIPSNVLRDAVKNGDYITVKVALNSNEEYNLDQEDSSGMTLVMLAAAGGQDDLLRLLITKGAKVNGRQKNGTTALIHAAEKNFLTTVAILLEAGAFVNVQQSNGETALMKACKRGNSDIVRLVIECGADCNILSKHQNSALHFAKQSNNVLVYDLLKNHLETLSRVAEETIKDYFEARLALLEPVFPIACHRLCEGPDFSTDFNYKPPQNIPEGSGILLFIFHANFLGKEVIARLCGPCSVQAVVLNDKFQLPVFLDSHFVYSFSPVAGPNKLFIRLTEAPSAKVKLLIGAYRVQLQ
Chain of DNA polymerase III PolC-type (Bacillus subtilis (strain 168)) (P13267 whole entry, looked up): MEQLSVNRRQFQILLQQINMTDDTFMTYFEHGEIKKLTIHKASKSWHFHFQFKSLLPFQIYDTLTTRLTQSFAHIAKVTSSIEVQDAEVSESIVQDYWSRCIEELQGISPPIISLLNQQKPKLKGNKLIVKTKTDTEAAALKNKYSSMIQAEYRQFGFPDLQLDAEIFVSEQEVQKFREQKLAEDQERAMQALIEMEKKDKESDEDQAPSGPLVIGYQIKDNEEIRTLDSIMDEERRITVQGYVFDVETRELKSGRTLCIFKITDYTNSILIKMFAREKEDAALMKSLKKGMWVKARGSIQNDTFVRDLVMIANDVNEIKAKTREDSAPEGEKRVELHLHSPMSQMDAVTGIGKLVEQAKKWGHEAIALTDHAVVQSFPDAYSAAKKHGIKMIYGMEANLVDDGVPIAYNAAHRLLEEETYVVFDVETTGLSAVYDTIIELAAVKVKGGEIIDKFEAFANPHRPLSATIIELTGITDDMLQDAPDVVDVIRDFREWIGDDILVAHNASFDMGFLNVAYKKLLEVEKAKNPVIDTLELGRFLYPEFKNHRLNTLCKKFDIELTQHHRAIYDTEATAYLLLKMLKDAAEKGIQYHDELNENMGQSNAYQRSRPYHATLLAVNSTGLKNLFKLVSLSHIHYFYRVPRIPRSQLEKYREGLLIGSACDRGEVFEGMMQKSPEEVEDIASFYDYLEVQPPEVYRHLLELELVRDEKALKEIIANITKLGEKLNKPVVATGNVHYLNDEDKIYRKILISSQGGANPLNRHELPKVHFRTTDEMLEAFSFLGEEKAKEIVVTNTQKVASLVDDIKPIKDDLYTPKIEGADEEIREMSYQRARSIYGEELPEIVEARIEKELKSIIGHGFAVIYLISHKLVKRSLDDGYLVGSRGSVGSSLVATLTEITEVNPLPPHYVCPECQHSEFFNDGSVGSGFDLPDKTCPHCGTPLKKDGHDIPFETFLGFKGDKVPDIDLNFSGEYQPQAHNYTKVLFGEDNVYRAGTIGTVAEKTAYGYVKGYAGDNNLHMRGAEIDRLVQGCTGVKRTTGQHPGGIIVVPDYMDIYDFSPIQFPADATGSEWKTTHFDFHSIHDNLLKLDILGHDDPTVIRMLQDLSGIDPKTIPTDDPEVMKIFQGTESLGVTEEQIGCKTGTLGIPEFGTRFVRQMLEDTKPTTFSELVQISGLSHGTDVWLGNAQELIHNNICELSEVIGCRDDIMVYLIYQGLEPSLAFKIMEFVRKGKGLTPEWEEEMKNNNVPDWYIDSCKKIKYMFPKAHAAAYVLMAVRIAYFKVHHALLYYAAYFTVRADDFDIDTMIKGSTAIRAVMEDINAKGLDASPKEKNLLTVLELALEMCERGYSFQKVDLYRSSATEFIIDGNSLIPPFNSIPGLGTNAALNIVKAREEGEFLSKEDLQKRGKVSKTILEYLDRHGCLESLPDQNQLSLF
Chain of Thioredoxin reductase 1, cytoplasmic (Rattus norvegicus) (O89049 whole entry, looked up): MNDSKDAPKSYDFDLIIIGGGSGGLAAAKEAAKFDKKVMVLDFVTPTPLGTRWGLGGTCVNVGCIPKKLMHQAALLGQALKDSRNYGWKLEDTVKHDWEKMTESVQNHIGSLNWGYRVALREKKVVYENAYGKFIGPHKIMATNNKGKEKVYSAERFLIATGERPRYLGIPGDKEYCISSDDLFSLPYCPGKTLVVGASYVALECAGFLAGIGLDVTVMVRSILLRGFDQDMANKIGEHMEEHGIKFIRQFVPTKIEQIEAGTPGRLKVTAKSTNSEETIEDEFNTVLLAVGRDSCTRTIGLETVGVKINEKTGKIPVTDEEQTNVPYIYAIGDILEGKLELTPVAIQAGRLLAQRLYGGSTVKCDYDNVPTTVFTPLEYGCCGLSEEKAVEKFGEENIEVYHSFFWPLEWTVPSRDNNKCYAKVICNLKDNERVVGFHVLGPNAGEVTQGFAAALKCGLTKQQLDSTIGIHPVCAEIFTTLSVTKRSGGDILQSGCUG
Chain of Ubiquitin carboxyl-terminal hydrolase 2 (Homo sapiens) (O75604 whole entry, looked up): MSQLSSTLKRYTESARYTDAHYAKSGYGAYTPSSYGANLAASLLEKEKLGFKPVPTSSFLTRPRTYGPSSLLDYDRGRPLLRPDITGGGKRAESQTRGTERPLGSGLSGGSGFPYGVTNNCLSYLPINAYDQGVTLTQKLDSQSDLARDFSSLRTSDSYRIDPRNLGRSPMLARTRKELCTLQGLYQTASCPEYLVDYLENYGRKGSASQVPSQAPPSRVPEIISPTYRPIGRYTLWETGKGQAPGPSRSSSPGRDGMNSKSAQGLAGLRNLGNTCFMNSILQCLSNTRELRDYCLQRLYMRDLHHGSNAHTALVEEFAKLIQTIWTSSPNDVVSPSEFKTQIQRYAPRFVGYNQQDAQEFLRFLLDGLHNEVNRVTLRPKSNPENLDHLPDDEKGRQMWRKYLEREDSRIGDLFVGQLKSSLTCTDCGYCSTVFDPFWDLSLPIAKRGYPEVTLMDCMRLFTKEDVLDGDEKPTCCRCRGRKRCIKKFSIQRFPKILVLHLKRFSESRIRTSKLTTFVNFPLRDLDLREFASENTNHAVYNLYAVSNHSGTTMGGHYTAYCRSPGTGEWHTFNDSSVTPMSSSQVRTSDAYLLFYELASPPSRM
Chain of Chromobox protein homolog 1 (Homo sapiens) (P83916 whole entry, looked up): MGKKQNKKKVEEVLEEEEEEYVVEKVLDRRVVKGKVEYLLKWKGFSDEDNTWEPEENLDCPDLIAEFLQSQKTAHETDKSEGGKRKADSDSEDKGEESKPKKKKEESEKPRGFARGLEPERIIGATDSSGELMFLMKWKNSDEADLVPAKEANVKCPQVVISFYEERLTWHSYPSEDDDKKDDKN
Chain of Beta-2 adrenergic receptor (Homo sapiens) (P07550 whole entry, looked up): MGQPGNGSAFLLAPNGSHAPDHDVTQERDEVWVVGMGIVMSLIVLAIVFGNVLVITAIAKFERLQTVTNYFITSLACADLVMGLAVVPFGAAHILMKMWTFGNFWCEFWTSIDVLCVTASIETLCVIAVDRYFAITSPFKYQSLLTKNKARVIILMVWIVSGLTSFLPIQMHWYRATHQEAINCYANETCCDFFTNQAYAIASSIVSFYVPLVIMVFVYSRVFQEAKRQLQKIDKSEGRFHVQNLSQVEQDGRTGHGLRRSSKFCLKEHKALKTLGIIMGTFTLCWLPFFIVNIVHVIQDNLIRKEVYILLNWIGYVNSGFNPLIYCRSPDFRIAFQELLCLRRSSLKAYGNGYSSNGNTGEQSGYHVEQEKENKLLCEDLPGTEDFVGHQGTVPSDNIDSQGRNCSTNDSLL

Regarding `Nc1ccc(-c2ccc3ccccc3n2)cc1`, the outcome in test [1], in [8], in test [9], in test [10], in [11] and in test [14] was inactive. In addition, the Potency entry in test [2], in [3], in [4], in test [6], in test [7] and in [12] was “inactive” in each case. For the same compound, in test [13], the Potency result was “inactive”. Further, in test [5], the Potency is 12.6 µM (active).
For `NC(N)=NC(N)=Nc1cccc(Cl)c1`, the compound was called inactive in test [1], in test [8], in test [9], in test [10], in test [11] and in test [14]. Also, the Potency result in test [2], in test [3], in test [4], in test [5], in test [6] and in [7] was “inactive” throughout. Moreover, the Potency entry in [12], in test [13], in [16] and in [17] was “inactive” each time. In addition, the Potency in [15] is 9.28 µM (active).
As to `COc1cc(CC(=O)O)ccc1O`, the outcome in test [1], in test [8], in [9], in test [10] and in test [14] was inactive. The Potency entry in test [2], in test [3], in [4], in test [5], in test [6] and in test [7] was “inactive” throughout. Further, the Potency result in test [15], in test [18], in test [12], in test [13] and in test [16] was “inactive” throughout. Also, the Potency in [17] is 0.006 µM (active).
On to `N[C@@H](CCC(=O)N[C@H](CSN=O)C(=O)NCC(=O)O)C(=O)O`, for which the compound was classed as inactive in [1], in [8], in [9], in [10], in test [11] and in test [14]. In addition, the Potency entry in test [2], in [3], in test [4], in [5], in [6] and in test [7] was “inactive” throughout. Further, the Potency entry in test [12], in [13] and in test [16] was “inactive” each time.
For `Oc1cc2c(cc1O)C(c1ccccc1)CNCC2` (configuration not stated), the call in [1], in [8], in test [9], in test [10] and in test [14] was inactive. Further, the Potency result in test [2], in test [3], in test [4], in test [5], in [6] and in test [7] was “inactive” in each case. Moreover, the Potency result in [15], in test [18], in test [12], in test [13] and in test [16] was “inactive” each time.
In the case of `Cn1c(=O)c2c(nc(/C=C/c3cccc(Cl)c3)n2C)n(C)c1=O`, the result in test [1], in test [8], in test [10], in test [11] and in test [14] was inactive. Also, the Potency entry in test [2], in [3], in [4], in test [5], in test [6] and in test [7] was “inactive” in each case. The Potency result in [19], in [15], in [18], in test [12], in test [16] and in test [17] was “inactive” throughout.
Consider `O=C(O)Cc1ccc(O)c(O)c1`, for which the compound was called inactive in test [1], in [8], in test [9], in [10] and in test [14]. The Potency entry in test [2], in test [3], in [4], in test [5], in test [6] and in test [7] was “inactive” each time. Also, the Potency result in test [15], in test [18], in test [16] and in test [17] was “inactive” in each case. Moreover, the Potency in test [12] was 7.52 µM (active).

Source of the values: PubChem BioAssay (NCATS).
